# Inconclusive results are not listed. Activity calls are given as the source filed them. How the source made its calls: active means hit-call score of the fitted dose curve at least 0.9, where 1 is the maximum; inconclusive means response in the unintended direction; inactive means score below 0.9.
# Read-out: xenobiotic metabolism (CYP2C9), CYP2C9 (gene 1559)
# Test: CLD_CYP2C9_6hr: CellzDirect (CLD) Gene Expression Assay for xenobiotic metabolism (CYP2C9) at 6 hours (AID 2283664)
# Method: CLD_6hr is a cell-based, multiplexed-readout assay that uses hepatocyte, a human liver primary cell, with measurements taken at 6 hours after chemical dosing in a 96-well plate.CLD_CYP2C9_6hr is one of 16 assay component(s) measured or calculated from the CLD_6hr assay. It is designed to make measurements of mRNA induction, a form of inducible reporter, as detected with chemiluminescence signals by Quantitative Nuclease Protection Assay (qNPA) technology.Data from the assay component CLD_CYP2C9_6hr was analyzed at the endpoint, CLD_CYP2C9_6hr, in the positive analysis fitting direction relative to DMSO as the negative control and baseline of activity. Using a type of inducible reporter, gain-of-signal activity can be used to understand changes in the reporter gene as they relate to the gene CYP2C9. Furthermore, this assay endpoint can be referred to as a primary readout. To generalize the intended target to other relatable targets, this assay endpoint is annotated to the cyp intended target family, where subfamily is xenobiotic metabolism.
# Human hepatocyte cultures were treated daily for two consecutive days with fresh dosing solutions containing appropriate concentrations of the 320 ToxCast chemicals (chemical identities were blinded to CellzDirect and other ToxCast collaborators), vehicle control (0.2% DMSO), and positive control inducers as summarized in Table 1. Due to the large number of treatment groups and chemicals examined, the ToxCast chemicals were divided into two groups (spanning two independent cultures of hepatocytes from separate donor preparations (Hu778: ToxCast plates 1 and 2; Hu776: ToxCast plates 3 and 4). Each preparation of human hepatocyte cultures was treated with respective vehicle control, medium only control, set of six positive controls/reference chemicals for the five hepatic receptor pathways, and a subset of eight of the ToxCast chemicals (indoxacarb, pyrithiobac-sodium, norflurazon, cyhalofop-butyl, methomyl, thiram, acetochlor, and propiconazole). These replicate data, coupled with internal replicates designed within the blinded ToxCast chemical library, provided additional data to evaluate interindividual differences between hepatocyte preparations and their potential impact on chemical profiles.Cell morphology and integrity were evaluated using phase-contrast microscopy as an indicator of hepatocyte cell health (Tyson & Green, 1987). Cultures for each treatment group (i.e., media, vehicle [0.2% DMSO], positive control inducers [multiple concentrations], and the ToxCast chemicals [multiple concentrations]) were observed and cell morphology was assessed relative to vehicle control cultures at each harvest time point (0, 6, 24, or 48 h). […] Images were evaluated at the conclusion of the study to assess changes in cell integrity and account for the effects of chemical exposure on uncharacteristic changes in concentration-dependent gene expression profiles. The results from these determinations of apparent cytotoxicity were annotated (yes/no) alongside the corresponding qNPA data for reference.At the conclusion of each treatment period, hepatocyte cultures (96-well) were washed with 1 volume of HBSS, lysed by addition of 25 ul ArrayPlate lysis buffer (HTG, Tucson, AZ), and 70 ul/well of Denaturation Oil, denatured by incubation at 95C for 10 min, and frozen at approximately -70C until analysis by nuclease protection assay (qNPA) (Roberts et al., 2007). For qNPA analysis, cell lysates were thawed at 50C for approximately 30 min, qNPA probes were added, and samples were incubated at 95C for 10 min to begin the detection process by denaturing the target RNA, dissociating the duplexes and secondary structure hybridization. At the conclusion of the hybridization period, S1 nuclease reagent was added to each sample to digest all nonprotected nucleotides at 50C for 60-90 min. […]
row,SMILES,outcome
1,CC(C)=CC1C(C(=O)OCN2C(=O)C3=C(CCCC3)C2=O)C1(C)C (stereo not drawn),inactive
2,CCOP(=O)(OCC)Oc1cc(C)nc(C(C)C)n1,inactive
3,CC(=NC#N)N(C)Cc1ccc(Cl)nc1,inactive
4,Nc1nc(N)nc(NC2CC2)n1,inactive
5,CCC(CC)Nc1c([N+](=O)[O-])cc(C)c(C)c1[N+](=O)[O-],inactive
6,CCOP(=S)(OCC)OC(Cl)C(Cl)(Cl)Cl (stereo not drawn),inactive
7,CC[C@H](C)[C@H]1O[C@]2(C=C[C@@H]1C)C[C@@H]1C[C@@H](C/C=C(\C)[C@@H](O[C@H]3C[C@H](OC)[C@@H](O[C@H]4C[C@H](OC)[C@@H](NC)[C@H](C)O4)[C@H](C)O3)[C@@H](C)/C=C/C=C3\CO[C@@H]4[C@H](O)C(C)=C[C@@H](C(=O)O1)[C@]34O)O2,inactive
8,CCc1cccc(CC)c1N(COC)C(=O)CCl,inactive
9,CC(C1CC1)C(O)(Cn1cncn1)c1ccc(Cl)cc1 (stereo not drawn),inactive
10,CC(C)N(C(=O)SCC(Cl)=C(Cl)Cl)C(C)C,inactive
11,CCOP(=S)(OCC)Oc1ccc2c(C)c(Cl)c(=O)oc2c1,inactive
12,O=[N+]([O-])c1cc(C(F)(F)F)c(Cl)c([N+](=O)[O-])c1Nc1ncc(C(F)(F)F)cc1Cl,inactive
13,CCCCOC(=O)c1ccccc1C(=O)O,inactive
14,CNC(=O)ON=C(SC)C(=O)N(C)C,inactive
15,Nc1c(Cl)cc([N+](=O)[O-])cc1Cl,inactive
16,CSC1=N[C@@](C)(c2ccccc2)C(=O)N1Nc1ccccc1,inactive
17,CCNc1nc(Cl)nc(NC(C)(C)C#N)n1,inactive

row,SMILES,outcome
1,COc1cc(OC)nc(Sc2cccc(Cl)c2C(=O)O)n1,inactive
2,CCCSP(=O)(OCC)SCCC,inactive
3,CON=C(C(=O)OC)c1ccccc1CON=C(C)c1cccc(C(F)(F)F)c1,inactive
4,COP(=O)(NC(C)=O)SC (stereo not drawn),inactive
5,CCCCSP(=O)(SCCCC)SCCCC,inactive
6,O=c1ccc(=O)[nH][nH]1,inactive
7,CN1COCN(Cc2cnc(Cl)s2)C1=N[N+](=O)[O-],inactive
8,Cc1ccn2nc(S(=O)(=O)Nc3c(F)cccc3F)nc2n1,inactive
9,COc1cccc(C(=O)NN(C(=O)c2cc(C)cc(C)c2)C(C)(C)C)c1C,inactive
10,CSc1nnc(C(C)(C)C)c(=O)n1N,inactive
11,N#CSCSC#N,inactive
12,O=C(O)c1cc(Oc2ccc(C(F)(F)F)cc2Cl)ccc1[N+](=O)[O-],inactive
13,CCOC(=O)COc1cc(-c2nn(C)c(OC(F)F)c2Cl)c(F)cc1Cl,inactive
14,C=C(C)[C@H]1Cc2c(ccc3c2O[C@@H]2COc4cc(OC)c(OC)cc4[C@@H]2C3=O)O1,inactive
15,CSc1nc(NC(C)C)nc(NC(C)C)n1,inactive
16,COP(=O)(OC)SCn1c(=O)oc2cc(Cl)cnc21,inactive
